Columns and labels:
Assay in all cases: DAPPL (digital affinity profiling via proximity ligation, sequencing); 10 mM Tris-HCl pH 7.5, 50 mM NaCl, 1 mM DTT, 4% glycerol, room temperature, 30 min; GST-TFs on glutathione beads, 16-mer random dsDNA library, 0.1% formaldehyde crosslink after washing; high values mean tight binding
Conditions in all cases: protein: recombinant; tags: N-terminal GST; dsDNA, one strand shown
FLI1 = target: T1, FLI1 (Homo sapiens, UniProt Q01543 1-452)
T1 sequence: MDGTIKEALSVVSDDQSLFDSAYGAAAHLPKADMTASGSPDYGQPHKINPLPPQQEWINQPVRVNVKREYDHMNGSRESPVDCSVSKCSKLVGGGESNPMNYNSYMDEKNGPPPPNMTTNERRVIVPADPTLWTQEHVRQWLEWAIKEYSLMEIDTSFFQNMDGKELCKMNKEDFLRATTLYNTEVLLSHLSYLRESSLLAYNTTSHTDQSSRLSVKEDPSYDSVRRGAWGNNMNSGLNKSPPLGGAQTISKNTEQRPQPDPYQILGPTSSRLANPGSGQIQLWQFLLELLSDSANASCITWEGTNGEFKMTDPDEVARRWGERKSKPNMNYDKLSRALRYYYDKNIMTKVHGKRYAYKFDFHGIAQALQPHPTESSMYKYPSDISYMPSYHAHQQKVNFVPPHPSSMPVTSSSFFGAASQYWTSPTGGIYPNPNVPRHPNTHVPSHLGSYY
In short: (§1)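 GST fusions of human transcription factors were expressed in yeast and captured with glutathione beads. Once given DNA barcodes and pooled alongside a tag-only sample, they were incubated for 30 min at room temperature with 200 nmole of a random double-stranded 16-mer DNA library in Tris/NaCl/DTT/glycerol buffer, then washed, crosslinked (0.1% formaldehyde), proximity-ligated, PCR-amplified and sequenced on an Illumina NextSeq500. The binding signal of each hexamer is its read frequency for a factor divided by its frequency for the tag-only sample.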

ELK1 = target: T2, ELK1 (Homo sapiens, UniProt P19419 1-428)
T2 sequence: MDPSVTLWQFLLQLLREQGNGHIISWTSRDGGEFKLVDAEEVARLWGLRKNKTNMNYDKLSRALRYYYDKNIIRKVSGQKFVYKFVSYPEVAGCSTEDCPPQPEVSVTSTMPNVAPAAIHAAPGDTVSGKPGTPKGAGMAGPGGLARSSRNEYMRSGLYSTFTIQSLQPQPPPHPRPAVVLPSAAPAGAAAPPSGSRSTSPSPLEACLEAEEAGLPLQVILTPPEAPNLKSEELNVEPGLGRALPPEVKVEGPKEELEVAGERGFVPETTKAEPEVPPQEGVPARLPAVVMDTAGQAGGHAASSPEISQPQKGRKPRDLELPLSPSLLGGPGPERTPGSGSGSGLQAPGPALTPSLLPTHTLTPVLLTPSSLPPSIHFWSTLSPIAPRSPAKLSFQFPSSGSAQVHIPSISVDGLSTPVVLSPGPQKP
In short: as §1

GABPA = target: T3, GABPA (Homo sapiens, UniProt Q06546 1-454)
T3 sequence: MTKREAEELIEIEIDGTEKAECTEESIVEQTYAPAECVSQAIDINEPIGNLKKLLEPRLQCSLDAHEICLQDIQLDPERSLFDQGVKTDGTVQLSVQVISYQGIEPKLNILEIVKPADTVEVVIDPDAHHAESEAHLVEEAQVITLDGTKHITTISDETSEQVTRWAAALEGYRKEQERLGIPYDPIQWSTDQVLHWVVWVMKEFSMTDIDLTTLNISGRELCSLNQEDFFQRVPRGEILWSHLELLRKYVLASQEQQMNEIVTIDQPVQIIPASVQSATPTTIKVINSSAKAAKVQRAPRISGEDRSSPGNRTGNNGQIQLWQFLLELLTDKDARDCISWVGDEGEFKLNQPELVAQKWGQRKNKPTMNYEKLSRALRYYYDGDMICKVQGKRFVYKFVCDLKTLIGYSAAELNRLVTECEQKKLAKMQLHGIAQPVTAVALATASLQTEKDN
In short: as §1

ERG = target: T4, ERG (Homo sapiens, UniProt P11308 1-479)
T4 sequence: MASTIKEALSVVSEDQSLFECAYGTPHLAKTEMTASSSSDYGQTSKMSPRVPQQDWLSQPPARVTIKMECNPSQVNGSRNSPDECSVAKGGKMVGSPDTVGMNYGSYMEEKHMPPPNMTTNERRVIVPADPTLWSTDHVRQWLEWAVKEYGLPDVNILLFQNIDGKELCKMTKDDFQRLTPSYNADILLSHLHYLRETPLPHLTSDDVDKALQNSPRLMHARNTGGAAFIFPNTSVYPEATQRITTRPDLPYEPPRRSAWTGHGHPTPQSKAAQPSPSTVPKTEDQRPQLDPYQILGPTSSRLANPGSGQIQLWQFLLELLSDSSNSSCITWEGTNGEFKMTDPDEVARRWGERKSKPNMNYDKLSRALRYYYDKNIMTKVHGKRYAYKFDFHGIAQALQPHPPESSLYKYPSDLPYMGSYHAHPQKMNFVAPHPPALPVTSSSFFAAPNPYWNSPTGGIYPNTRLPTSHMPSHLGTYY
In short: as §1

ELF1 = ELF1 (Homo sapiens, UniProt P32519 1-619)
ELF1, sequence (P32519 whole entry): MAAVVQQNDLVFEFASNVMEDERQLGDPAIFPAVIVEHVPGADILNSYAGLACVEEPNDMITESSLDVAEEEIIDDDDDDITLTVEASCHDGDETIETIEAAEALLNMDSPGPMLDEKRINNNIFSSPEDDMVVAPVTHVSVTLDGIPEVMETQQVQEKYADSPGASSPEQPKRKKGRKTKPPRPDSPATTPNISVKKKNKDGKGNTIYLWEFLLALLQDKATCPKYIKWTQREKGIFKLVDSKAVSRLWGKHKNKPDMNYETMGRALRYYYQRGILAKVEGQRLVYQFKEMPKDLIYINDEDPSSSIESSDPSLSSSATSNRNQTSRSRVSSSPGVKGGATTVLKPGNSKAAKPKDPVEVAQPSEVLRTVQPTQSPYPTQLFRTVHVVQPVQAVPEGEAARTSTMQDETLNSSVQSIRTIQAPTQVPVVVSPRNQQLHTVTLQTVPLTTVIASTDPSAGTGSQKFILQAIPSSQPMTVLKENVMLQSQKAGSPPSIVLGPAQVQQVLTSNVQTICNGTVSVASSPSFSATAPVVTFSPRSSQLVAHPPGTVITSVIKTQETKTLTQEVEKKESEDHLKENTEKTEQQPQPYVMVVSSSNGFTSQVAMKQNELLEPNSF
In short: as §1

EHF = target: T5, EHF (Homo sapiens, UniProt Q9NZC4 1-300)
T5 sequence: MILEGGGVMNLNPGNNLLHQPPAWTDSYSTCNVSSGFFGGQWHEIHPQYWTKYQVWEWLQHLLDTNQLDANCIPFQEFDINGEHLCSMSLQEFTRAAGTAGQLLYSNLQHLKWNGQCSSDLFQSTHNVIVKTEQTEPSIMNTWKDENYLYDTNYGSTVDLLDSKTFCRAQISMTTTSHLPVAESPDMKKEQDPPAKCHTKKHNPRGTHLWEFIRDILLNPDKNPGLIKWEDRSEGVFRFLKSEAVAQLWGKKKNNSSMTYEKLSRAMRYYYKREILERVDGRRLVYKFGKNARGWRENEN
In short: as §1

SPI1 = SPI1 (Homo sapiens, UniProt P17947 1-270)
In short: as §1

SPIB = SPIB (Homo sapiens, UniProt Q01892 1-262)
SPIB, sequence (Q01892 whole entry): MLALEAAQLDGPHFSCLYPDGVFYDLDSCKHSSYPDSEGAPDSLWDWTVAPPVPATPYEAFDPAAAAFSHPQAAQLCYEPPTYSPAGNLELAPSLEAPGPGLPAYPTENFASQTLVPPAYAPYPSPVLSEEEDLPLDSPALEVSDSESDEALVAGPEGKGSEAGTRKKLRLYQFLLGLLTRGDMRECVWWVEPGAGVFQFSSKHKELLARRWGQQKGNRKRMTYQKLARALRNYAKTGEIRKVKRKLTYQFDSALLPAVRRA
In short: as §1

ELK3 = target: T6, ELK3 (Homo sapiens, UniProt P41970 1-407)
T6 sequence: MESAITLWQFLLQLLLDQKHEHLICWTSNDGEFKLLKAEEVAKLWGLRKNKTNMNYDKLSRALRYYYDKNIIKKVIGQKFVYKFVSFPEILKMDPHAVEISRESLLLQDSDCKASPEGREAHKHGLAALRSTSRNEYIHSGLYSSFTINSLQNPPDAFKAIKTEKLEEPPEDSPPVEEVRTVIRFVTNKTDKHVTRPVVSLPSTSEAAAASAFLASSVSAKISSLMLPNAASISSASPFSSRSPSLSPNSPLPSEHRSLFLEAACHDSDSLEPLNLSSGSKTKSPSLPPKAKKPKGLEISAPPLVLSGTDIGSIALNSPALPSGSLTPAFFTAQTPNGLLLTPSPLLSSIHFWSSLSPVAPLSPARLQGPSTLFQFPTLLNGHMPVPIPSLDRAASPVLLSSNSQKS
In short: as §1

FEV = target: T7, FEV (Homo sapiens, UniProt Q99581 1-238)
T7 sequence: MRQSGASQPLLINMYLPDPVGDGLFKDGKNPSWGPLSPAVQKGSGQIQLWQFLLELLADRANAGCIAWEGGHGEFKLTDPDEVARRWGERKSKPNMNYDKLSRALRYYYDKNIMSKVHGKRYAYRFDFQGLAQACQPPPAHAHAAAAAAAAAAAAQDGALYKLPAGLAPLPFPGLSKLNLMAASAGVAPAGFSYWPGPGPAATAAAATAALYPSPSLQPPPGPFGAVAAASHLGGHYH
In short: as §1

ETV5 = ETV5 (Homo sapiens, UniProt P41161 1-510)
ETV5, sequence (P41161 whole entry): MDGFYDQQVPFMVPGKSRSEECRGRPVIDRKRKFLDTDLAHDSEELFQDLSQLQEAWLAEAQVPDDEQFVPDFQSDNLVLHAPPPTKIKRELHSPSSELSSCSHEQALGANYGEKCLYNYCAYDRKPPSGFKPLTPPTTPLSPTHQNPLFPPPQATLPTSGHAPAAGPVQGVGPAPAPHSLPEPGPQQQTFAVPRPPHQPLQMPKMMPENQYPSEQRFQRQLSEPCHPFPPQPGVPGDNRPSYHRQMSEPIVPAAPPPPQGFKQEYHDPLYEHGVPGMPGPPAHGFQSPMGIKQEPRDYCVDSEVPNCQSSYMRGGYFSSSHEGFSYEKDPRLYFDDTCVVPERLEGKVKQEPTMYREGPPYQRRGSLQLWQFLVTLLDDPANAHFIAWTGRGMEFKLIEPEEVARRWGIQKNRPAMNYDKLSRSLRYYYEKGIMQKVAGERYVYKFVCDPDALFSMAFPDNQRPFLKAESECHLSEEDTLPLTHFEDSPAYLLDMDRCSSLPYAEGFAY
In short: as §1

SPIC = target: T8, SPIC (Homo sapiens, UniProt Q8N5J4 1-248)
T8 sequence: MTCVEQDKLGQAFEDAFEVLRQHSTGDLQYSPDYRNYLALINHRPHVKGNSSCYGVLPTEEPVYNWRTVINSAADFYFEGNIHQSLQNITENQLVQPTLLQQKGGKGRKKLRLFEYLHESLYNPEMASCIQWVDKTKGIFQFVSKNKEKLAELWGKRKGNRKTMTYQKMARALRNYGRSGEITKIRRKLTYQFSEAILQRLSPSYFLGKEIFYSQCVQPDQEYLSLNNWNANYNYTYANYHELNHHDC
In short: as §1

ELF4 = ELF4 (Homo sapiens, UniProt Q99607 1-663)
ELF4, sequence (Q99607 whole entry): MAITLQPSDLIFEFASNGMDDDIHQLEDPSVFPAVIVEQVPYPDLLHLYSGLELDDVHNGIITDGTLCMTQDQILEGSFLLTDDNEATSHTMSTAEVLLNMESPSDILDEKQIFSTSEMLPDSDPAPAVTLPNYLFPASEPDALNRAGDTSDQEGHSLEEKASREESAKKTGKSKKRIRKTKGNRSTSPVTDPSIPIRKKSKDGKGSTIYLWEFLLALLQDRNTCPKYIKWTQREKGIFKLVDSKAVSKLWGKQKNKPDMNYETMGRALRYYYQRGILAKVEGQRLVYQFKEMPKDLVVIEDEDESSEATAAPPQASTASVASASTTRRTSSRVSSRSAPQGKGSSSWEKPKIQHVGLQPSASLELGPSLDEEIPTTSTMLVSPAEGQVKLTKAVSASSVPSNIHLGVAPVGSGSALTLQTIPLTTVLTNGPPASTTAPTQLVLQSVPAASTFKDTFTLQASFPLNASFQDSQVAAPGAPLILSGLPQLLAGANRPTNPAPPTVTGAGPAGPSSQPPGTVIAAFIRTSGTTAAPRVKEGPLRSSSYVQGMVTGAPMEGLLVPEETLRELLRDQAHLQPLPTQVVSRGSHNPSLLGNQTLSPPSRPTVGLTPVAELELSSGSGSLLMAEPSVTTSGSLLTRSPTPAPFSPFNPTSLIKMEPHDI
In short: as §1

ELK4 = target: T9, ELK4 (Homo sapiens, UniProt P28324-2 1-405)
T9 sequence: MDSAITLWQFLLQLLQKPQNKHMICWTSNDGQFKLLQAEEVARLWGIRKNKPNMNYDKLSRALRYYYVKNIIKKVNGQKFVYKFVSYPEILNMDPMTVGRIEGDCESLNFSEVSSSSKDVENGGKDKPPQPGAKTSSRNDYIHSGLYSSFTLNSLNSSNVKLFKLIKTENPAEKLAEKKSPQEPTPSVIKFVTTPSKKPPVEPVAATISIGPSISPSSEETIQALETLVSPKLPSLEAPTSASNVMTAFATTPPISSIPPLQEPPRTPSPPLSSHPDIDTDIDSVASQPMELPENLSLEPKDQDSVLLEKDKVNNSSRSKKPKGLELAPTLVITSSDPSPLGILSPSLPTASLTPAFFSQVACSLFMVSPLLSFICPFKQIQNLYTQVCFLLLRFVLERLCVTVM
In short: as §1

ETV2 = target: T10, ETV2 (Homo sapiens, UniProt O00321 1-342)
T10 sequence: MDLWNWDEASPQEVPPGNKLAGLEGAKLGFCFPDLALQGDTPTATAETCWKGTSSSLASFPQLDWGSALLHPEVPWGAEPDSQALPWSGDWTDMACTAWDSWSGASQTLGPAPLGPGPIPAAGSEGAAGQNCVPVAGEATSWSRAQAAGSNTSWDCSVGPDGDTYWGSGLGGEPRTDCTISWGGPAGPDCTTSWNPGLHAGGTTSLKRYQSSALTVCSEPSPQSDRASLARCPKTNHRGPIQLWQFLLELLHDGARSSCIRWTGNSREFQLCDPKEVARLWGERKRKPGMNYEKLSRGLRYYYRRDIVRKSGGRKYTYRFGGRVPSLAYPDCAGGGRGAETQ
In short: as §1

ELF3 = target: T11, ELF3 (Homo sapiens, UniProt P78545 1-371)
T11 sequence: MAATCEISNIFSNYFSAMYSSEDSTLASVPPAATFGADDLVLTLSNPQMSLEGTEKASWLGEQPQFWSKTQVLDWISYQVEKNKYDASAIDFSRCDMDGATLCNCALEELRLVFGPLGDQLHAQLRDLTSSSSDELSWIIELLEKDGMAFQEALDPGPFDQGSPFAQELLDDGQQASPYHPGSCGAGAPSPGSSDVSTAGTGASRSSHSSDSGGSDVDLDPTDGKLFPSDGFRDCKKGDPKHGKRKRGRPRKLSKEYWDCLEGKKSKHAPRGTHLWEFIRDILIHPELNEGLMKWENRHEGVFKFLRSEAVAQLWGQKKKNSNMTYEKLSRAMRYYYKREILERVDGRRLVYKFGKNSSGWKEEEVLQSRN
In short: as §1

ETV1 = ETV1 (Homo sapiens, UniProt P50549 1-477)
ETV1, sequence (P50549 whole entry): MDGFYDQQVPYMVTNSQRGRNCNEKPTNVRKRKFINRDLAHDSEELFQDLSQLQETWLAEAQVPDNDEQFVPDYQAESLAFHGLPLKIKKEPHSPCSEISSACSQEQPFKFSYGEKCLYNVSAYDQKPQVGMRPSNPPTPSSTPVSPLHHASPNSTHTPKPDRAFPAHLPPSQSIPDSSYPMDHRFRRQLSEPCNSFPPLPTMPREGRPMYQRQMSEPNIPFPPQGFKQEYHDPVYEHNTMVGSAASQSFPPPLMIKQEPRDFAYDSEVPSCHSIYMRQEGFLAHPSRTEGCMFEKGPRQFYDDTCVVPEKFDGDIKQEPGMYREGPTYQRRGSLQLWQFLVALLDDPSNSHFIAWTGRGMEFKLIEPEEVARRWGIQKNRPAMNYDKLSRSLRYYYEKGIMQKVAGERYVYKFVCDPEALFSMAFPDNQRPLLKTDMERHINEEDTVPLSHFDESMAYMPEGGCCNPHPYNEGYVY
In short: as §1

With AGTGGC the binding signal (FLI1) was 1.31 fold enrichment (6-mer frequency, TF over GST control), the binding signal (ELK1) was 1.19 fold enrichment (6-mer frequency, TF over GST control) and the binding signal (GABPA) was 1.2 fold enrichment (6-mer frequency, TF over GST control). The binding signal (ERG) was 1.28 fold enrichment (6-mer frequency, TF over GST control), the binding signal (ELF1) was 1.23 fold enrichment (6-mer frequency, TF over GST control) and the binding signal (EHF) was 1.4 fold enrichment (6-mer frequency, TF over GST control). For the same sequence, the binding signal (SPI1) was 1.75 fold enrichment (6-mer frequency, TF over GST control), the binding signal (SPIB) was 1.3 fold enrichment (6-mer frequency, TF over GST control) and the binding signal (ELK3) was 1.31 fold enrichment (6-mer frequency, TF over GST control). The binding signal (FEV) was 1.43 fold enrichment (6-mer frequency, TF over GST control), the binding signal (ETV5) was 1.24 fold enrichment (6-mer frequency, TF over GST control) and the binding signal (SPIC) was 1.16 fold enrichment (6-mer frequency, TF over GST control). The binding signal (ELF4) was 1.19 fold enrichment (6-mer frequency, TF over GST control), the binding signal (ELK4) was 1.24 fold enrichment (6-mer frequency, TF over GST control) and the binding signal (ETV2) was 1.18 fold enrichment (6-mer frequency, TF over GST control). The binding signal (ELF3) was 1.36 fold enrichment (6-mer frequency, TF over GST control) and the binding signal (ETV1) was 1.16 fold enrichment (6-mer frequency, TF over GST control).

In the case of CCATCC, the binding signal (FLI1) is reported as 1.24 fold enrichment (6-mer frequency, TF over GST control), the binding signal (ELK1) is reported as 1.28 fold enrichment (6-mer frequency, TF over GST control) and the binding signal (GABPA) is reported as 1.23 fold enrichment (6-mer frequency, TF over GST control). For the same sequence, the binding signal (ERG) was 1.32 fold enrichment (6-mer frequency, TF over GST control), the binding signal (ELF1) was 1.27 fold enrichment (6-mer frequency, TF over GST control) and the binding signal (EHF) was 1.27 fold enrichment (6-mer frequency, TF over GST control). For the same sequence, the binding signal (SPI1) was 1.31 fold enrichment (6-mer frequency, TF over GST control), the binding signal (SPIB) was 1.3 fold enrichment (6-mer frequency, TF over GST control) and the binding signal (ELK3) was 1.41 fold enrichment (6-mer frequency, TF over GST control). The binding signal (FEV) was 1.3 fold enrichment (6-mer frequency, TF over GST control), the binding signal (ETV5) was 1.27 fold enrichment (6-mer frequency, TF over GST control) and the binding signal (SPIC) was 1.33 fold enrichment (6-mer frequency, TF over GST control). The binding signal (ELF4) was 1.27 fold enrichment (6-mer frequency, TF over GST control), the binding signal (ELK4) was 1.19 fold enrichment (6-mer frequency, TF over GST control) and the binding signal (ETV2) was 1.19 fold enrichment (6-mer frequency, TF over GST control). The binding signal (ELF3) was 1.12 fold enrichment (6-mer frequency, TF over GST control) and the binding signal (ETV1) was 1.24 fold enrichment (6-mer frequency, TF over GST control).

Source: publication PMC7862700, “An all-to-all approach to the identification of sequence-specific readers for epigenetic DNA modifications on cytosine”
